# Compounds with a hit are over-represented: about 4.7% of the library has one in this group of screens.
# TIM10 inh: TIM10 yeast growth inhibition | S. cerevisiae TIM10 strain growth, BacTiter-Glo luminescence, 24 h | inhibition, % at 10 µM | hit rate 1.4% among 330,000 | AID 463195;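 active = inhibition of 40% or more at the single tested concentration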;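 note: wild-type TIM10 isogenic control strain grown at permissive 25 °C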
# ATG4B inh: inhibitors of human ATG4B cysteine protease | Q9Y4P1 | ATG4B cleavage of LC3-PLA2, NBD-HPC fluorescence, 1 h | inhibition, % at 8.33 µM | hit rate 0.51% among 340,000; in the data active = inhibition above about 40%
# Target sequence (Q9Y4P1 whole entry, looked up): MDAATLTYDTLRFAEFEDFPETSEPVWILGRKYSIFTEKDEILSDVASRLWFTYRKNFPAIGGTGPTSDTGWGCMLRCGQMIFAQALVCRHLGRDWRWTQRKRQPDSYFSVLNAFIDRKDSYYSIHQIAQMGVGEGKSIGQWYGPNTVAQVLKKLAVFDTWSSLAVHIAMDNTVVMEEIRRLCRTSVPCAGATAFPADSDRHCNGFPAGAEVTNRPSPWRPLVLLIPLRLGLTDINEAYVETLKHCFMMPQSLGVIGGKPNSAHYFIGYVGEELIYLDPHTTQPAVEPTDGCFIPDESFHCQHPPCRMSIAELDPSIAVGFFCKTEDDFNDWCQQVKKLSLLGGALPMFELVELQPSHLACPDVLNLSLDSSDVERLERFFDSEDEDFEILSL
# tim23-1 inh: growth inhibitors of tim23-1 mutant yeast; S. cerevisiae tim23-1 growth, BacTiter-Glo luminescence, 24 h; inhibition, % at 20 µM; hit rate 1.3% among 330,000; AID 463212;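 active = growth inhibition of the mutant yeast at or above 50%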;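 note: temperature-sensitive mutant grown at 25 °C; plate controls were DMSO-treated mutant yeast for no effect and medium wells lacking yeast for full effect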
# tim10-1 inh: growth inhibitors of tim10-1 mutant yeast | S. cerevisiae tim10-1 ts strain growth, BacTiter-Glo, 24 h | inhibition, % at 20 µM | hit rate 2.2% among 330,000 | AID 463190;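 active = inhibition of at least 40%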;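 note: mutant grown at 25 °C; 0% = DMSO wells with yeast and 100% = wells holding no yeast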
# SKKanGAS inh: inhibitors of SKKanGAS S. pyogenes growth in kanamycin (SK-promoter or general growth effect); inhibition, % at 7.5 µM; hit rate 1.3% among 300,000; BacTiter-Glo, 6 h;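 active = mean replicate score, as percent of positive control median, at least 50; inconclusive = mean below 50 but one replicate at or above 50; inactive = mean and every replicate below 50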;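 note: strain carries kanamycin resistance gene driven by streptokinase promoter and grows in 40 µg/ml kanamycin; loss of luminescence reflects streptokinase promoter inhibition or plain growth inhibition; 0% = median of DMSO wells and 100% = positive control at its reference dose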
# PfHsp90 set2: inhibits growth of yeast expressing Plasmodium falciparum Hsp90 | S. cerevisiae expressing PfHsp90, BacTiter-Glo ATP, 48 h; yeast lacking PDR1 and PDR3 efflux regulators | inhibition, % at 9.4 µM | hit rate 0.32% among 310,000 | AID 504621;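 active = every replicate shows inhibition above about 80%, whatever the replicate mean, limit read from the data; inconclusive = mean inhibition reaches the set limit but some replicate falls short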;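 note: 0% = DMSO neutral controls and 100% = 20 µM radicicol positive controls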
# tim10-1 confirm: tim10-1 yeast growth inhibition, confirmed | S. cerevisiae tim10-1 ts strain growth, BacTiter-Glo, 24 h | hit rate 56% among 7,400 | shares compounds with tim10-1 inh | inhibition, % at 20 µM;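 active = inhibition of yeast growth at or above a set limit in either of two repeat tests at 20 µM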;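 note: tim10-1 mutant grown at permissive 25 °C to find synthetic lethal compounds; 0% = DMSO yeast wells and 100% = medium wells without yeast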
# TIM10 conf: TIM10 yeast growth inhibition, confirmed. shares compounds with TIM10 inh. S. cerevisiae tim10 strain growth, BacTiter-Glo luminescence, 24 h. inhibition, % at 10 µM. hit rate 63% among 4,600;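 active = inhibition of yeast growth at or above a set limit in either of two replicates at 10 µM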;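 note: this counterscreen used the strain with wild-type TIM10; 0% = yeast with DMSO and 100% = medium wells lacking yeast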
# tim23-1 confirm: confirmation of tim23-1 mutant yeast growth inhibitors; S. cerevisiae tim23-1 growth, BacTiter-Glo luminescence, 24 h; shares compounds with tim23-1 inh; inhibition, % at 20 µM; hit rate 83% among 4,400;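 active = inhibition above about 39% in either of two replicate wells at 20 µM, limit read from the data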;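 note: temperature-sensitive tim23-1 mutant grown at 25 °C; 0% = DMSO wells with yeast and 100% = medium wells without yeast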
# * = called active by the depositor; i = inactive; u = inconclusive; x = no result shown.
SMILES,TIM10 inh,ATG4B inh,tim23-1 inh,tim10-1 inh,SKKanGAS inh,PfHsp90 set2,tim10-1 confirm,tim23-1 confirm,others
Cc1[nH]n(-c2ccccc2)c(=O)c1C(C[N+](=O)[O-])c1ccc(Br)cc1 (stereo not given),49*,7,89*,60*,9,122*,57*,84*,TIM10 conf=69*
COc1ccc(-c2sc3ccccc3c2/C=C/c2ccc(OC)c(OC)c2)cc1,10,-6,27,4,x,6,x,x,
COc1ccc(CNc2nc(NCc3ccc(OC)cc3)n(C(C)=O)n2)cc1,-2,-12,8,7,-14,x,x,x,
COc1cc(O)c2c(=O)c3c(OC)c(O)ccc3oc2c1,42*,-13,56*,67*,-7,-12,57*,66*,TIM10 conf=51*
Cc1ccc(-c2noc(CCC(=O)NCC3CCCO3)n2)cc1 (stereo not given),0,13,-2,13,-16,-53,x,x,
CCCN1CCCc2ccccc21,-12,-7,-4,-9,-3,-9,x,x,
N/C(Cc1ccc([N+](=O)[O-])cc1)=N\OC(=O)c1ccco1,27,-12,26,21,2,-24,x,x,
CCOc1ccc2c(c1)-c1c(ssc1=S)C(C)(C)N2C(=O)CSC1=NCCS1,3,-2,33,14,4,-37,x,x,
COc1ccc(Cl)cc1NC(=O)C1CC(c2c(F)cccc2Cl)=NO1 (stereo not given),65*,27,65*,80*,36,5,76*,85*,TIM10 conf=72*
CCN(CC)c1ccc(NC(=O)c2cc(Cl)ccc2OC)cc1,26,6,50*,43*,-2,-15,32*,44*,
NNc1nc(-c2ccccc2)cc(-c2ccccc2)n1,49*,0,55*,43*,16,-55,48*,56*,TIM10 conf=11
COc1ccc(CN(C(=O)CN2C(=O)c3ccccc3S2(=O)=O)C(C(=O)NCC2CCCO2)c2ccco2)cc1 (stereo not given),-16,4,-1,3,0,-31,x,x,
CN(C1(C)CCS(=O)(=O)C1)S(=O)(=O)c1ccc(F)cc1 (stereo not given),6,1,14,4,-5,-4,x,x,
O=C(C1CCCCN1S(=O)(=O)c1ccccc1)N1CCN(Cc2ccccc2)CC1 (stereo not given),23,-14,10,20,2,-14,x,x,
CCOc1ccccc1NC(=O)c1nc(S(=O)(=O)Cc2ccccc2)ncc1Cl,32,-9,78*,59*,59*,-58,41*,74*,
Cc1nc2c(C)cccc2cc1C(=O)N/N=C/c1cccc([N+](=O)[O-])c1,32,3,32,31,0,-4,x,x,
O=C(Nc1ncc2c(n1)CC(c1ccccc1)CC2=O)c1ccco1 (stereo not given),16,-5,15,16,-3,x,x,x,
O=C(O)c1ccc(N2C(=O)CC(SC(=NCc3ccc4c(c3)OCO4)Nc3ccccc3)C2=O)cc1 (stereo not given),10,-3,16,17,16,0,x,x,
CC1=NOC(=O)/C1=C\c1ccc(-c2ccc(Cl)cc2Cl)o1,21,29,81*,46*,70*,72,46*,51*,
Cc1cccn2c(=O)c(C=O)c(N3CCCCCC3)nc12,22,-1,58*,46*,-2,-1,43*,46*,
CCc1ccc(NC(=S)Nc2ccc3cn[nH]c3c2)cc1,21,-12,30,27,0,-12,x,x,
Cc1cccc(C(=O)O/N=C2/CC3CCC2(C)C3(C)C)c1 (stereo not given),65*,4,59*,50*,2,22,65*,66*,TIM10 conf=70*
O=C(NCCOc1ccc(F)cc1)C1CCC(=O)N(CCCN2CCOCC2)C1 (stereo not given),-1,-4,2,18,-5,-12,x,x,
COCC(=O)Nc1ccc2nc3n(c(=O)c2c1)CCCCC3,-2,-8,5,-4,2,-7,x,x,
C=CCN(CC=C)c1nc2ccccc2nc1C(C#N)C(=O)OCCOC (stereo not given),41*,-3,59*,67*,-1,-9,72*,66*,TIM10 conf=55*
SMILES,TIM10 inh,ATG4B inh,tim23-1 inh,tim10-1 inh,SKKanGAS inh,PfHsp90 set2,tim10-1 confirm,tim23-1 confirm,others
CC1C=CCC2C(=O)N(c3cccc(C(=O)N4CCN(c5ccc(F)cc5)CC4)c3)C(=O)C12 (stereo not given),18,-5,13,26,x,0,x,x,
CCOC(=O)C(=Cc1ccc(Br)cc1)C(=O)OCC,x,-3,x,x,-7,19,x,x,
Cc1ccccc1NC(=O)c1ccccc1NC(=O)c1cccs1,5,-1,8,2,1,1,x,x,
CCCCNC(=S)NC(=O)c1ccc(Cl)cc1Cl,38,11,54*,49*,-6,x,37*,53*,
O=C(N1CCc2cc(S(=O)(=O)NC[C@H]3O[C@@H](n4ccc(=O)[nH]c4=O)[C@H](O)[C@@H]3O)ccc2C1)C(F)(F)F,x,1,x,x,x,-17,x,x,
COC(=O)c1cccc2c1-c1ccccc1/C2=N/O,33,-25,65*,59*,-14,-21,38*,56*,
CCOC(=O)C(=Cc1ccc(F)cc1)C(=O)OCC,43*,x,55*,53*,-4,x,46*,60*,TIM10 conf=48*
CNC(=O)c1nnsc1S(=O)c1ccc(Cl)cc1 (stereo not given),77*,-3,52*,70*,44,-20,68*,51*,TIM10 conf=73*
COc1ccccc1NC(=O)C(C)OC(=O)CC1CCCCC1 (stereo not given),-11,-58,11,29,x,7,x,x,
O=C(CC1(O)C(=O)Nc2ccccc21)c1cccc(-n2cccc2)c1 (stereo not given),-2,-3,-3,7,-7,9,x,x,
CCc1ccc2c(c1)C1(NN=C(c3ccc(C)cc3)S1)C(=O)N2 (stereo not given),40*,0,83*,92*,80*,-73,88*,81*,TIM10 conf=10
O=C(NCCN1C(=O)S/C(=C\c2ccc(Cl)cc2Cl)C1=O)C1=COCCO1,47*,-7,57*,41*,-9,-1,47*,67*,TIM10 conf=48*
O=c1ccc2c(-c3ccccc3)c3ccc(O)cc3oc-2c1,7,i,19,24,25,-27,x,x,
Cn1cc(CNCCCn2ncc3ccccc32)c(-c2ccccc2F)n1,-10,-8,12,0,-4,2,x,x,
CC(=O)Nc1ccc2nc(-c3cccn3C)[nH]c2c1,9,9,-5,-4,-5,-1,x,x,
COCCOC(=O)C1=C(C)NC(=S)NC1/C=C/c1ccccc1 (stereo not given),7,5,12,16,-16,10,x,x,
N#Cc1cccc(S(=O)(=O)N2CCN(c3ccnc4cc(Cl)ccc34)CC2)c1,15,-18,28,22,1,-11,x,x,

# Screens as filed in PubChem.
